The values below come from PMC4336329 (PLoS ONE, 2015).

Out of some 310,000 compounds screened, about 14,000 (4.5%) showed an effect of 50% or more. The effect is printed as a negative number. The full list was thinned out, with strong results kept by preference.
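Also: peak tail current of the secondary pulse compared with the same well before compound.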

The target in the test is human ether-à-go-go-related gene (hERG) potassium channel (human, UniProt Q12809). Description: primary screen, population patch clamp on CHO cells stably expressing hERG; higher = less effect of the substance.
human ether-à-go-go-related gene (hERG) potassium channel, sequence (Q12809 whole entry, looked up): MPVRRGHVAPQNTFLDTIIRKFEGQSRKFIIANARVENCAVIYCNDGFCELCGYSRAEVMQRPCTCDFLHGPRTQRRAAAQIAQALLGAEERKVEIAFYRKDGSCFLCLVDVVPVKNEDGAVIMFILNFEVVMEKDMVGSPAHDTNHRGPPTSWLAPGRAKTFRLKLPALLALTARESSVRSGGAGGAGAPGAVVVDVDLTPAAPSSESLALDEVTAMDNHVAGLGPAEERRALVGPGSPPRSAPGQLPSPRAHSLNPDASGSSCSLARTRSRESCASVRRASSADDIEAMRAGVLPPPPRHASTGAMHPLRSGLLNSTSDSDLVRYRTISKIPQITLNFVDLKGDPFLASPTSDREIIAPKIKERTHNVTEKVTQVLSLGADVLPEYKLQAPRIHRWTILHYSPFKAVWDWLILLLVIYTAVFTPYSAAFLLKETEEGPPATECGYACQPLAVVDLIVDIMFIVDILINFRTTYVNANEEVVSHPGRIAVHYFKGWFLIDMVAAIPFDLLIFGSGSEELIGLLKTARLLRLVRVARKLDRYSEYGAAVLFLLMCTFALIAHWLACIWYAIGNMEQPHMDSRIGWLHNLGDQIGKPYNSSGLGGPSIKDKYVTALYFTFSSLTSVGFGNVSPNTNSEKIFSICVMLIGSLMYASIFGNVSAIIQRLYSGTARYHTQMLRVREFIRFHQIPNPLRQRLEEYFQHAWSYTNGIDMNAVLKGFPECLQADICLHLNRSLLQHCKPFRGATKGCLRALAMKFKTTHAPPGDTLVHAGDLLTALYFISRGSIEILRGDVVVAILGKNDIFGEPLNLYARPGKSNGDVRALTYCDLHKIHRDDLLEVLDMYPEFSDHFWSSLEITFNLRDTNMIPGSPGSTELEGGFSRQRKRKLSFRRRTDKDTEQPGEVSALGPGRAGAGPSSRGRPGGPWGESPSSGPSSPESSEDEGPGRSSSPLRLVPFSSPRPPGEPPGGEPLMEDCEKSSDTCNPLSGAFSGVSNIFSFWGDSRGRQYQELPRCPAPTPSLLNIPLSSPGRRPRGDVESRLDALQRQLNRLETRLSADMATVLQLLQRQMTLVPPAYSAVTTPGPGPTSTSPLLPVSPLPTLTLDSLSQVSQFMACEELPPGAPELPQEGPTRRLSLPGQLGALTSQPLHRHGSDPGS
Turning to `Cc1ccc(OCC(=O)N2CCN(S(=O)(=O)c3ccccc3)CC2)c([N+](=O)[O-])n1`, the “hERG current change (%, negative = inhibition) at 10uM” value is reported as -45.8%.
For `COC(=O)c1cn(C(=O)c2ccccc2F)nc1N` the value was -5.96%; for `CC(C)=CCN1CCN(Cc2cc(CC(C)C)n[nH]2)CC1CCO` (stereo not drawn), -9.57%; for `c1csc(-c2nc(NCC3CCCO3)c3ccccc3n2)c1` (stereo not drawn), -20.5%.
As for `COc1ccccc1C(=O)NNC(=O)c1nn(Cc2ccccc2)c(=O)c2ccccc12`, the “hERG current change (%, negative = inhibition) at 10uM” value was -14%.
For `O=[N+]([O-])c1ccc(C2=NN(CCO)C(=Nc3ccc(OC(F)(F)F)cc3)SC2)cc1`, the “hERG current change (%, negative = inhibition) at 10uM” value is listed as -13.5%.
Consider `O=C(CN(CCc1ccccc1)C(=O)Cn1nnc(-c2cccs2)n1)NCc1ccco1`, for which the “hERG current change (%, negative = inhibition) at 10uM” value was -38.7%.
For `COc1ccc(NC(=O)CSc2nccn2Cc2ccccc2)cc1` the value was -4.86%; for `CCN(CC)CCNC(=O)c1cn(C)c2ccc(S(=O)(=O)N(C)C3CCCCC3)cc2c1=O`, -42.8%.
For `COC(=O)CCC(=O)c1oc2ccc(OC)cc2c1N` the value was 4.41%; for `COCC(C)NCc1cccc2ccccc12.O=C(O)C(=O)O` (stereo not drawn), -0.173%; for `Cc1ccc(C2C(=O)N(C3CCCC3)CC(=O)N2C2CCCCC2)cc1` (stereo not drawn), -25.4%.
For `CN1CCN(C(=O)C2=C[C@@H](c3coc4ccccc4c3=O)C[C@@H](OCc3ccc(CO)cc3)O2)CC1` the value was -22.5%; for `COC(=O)c1ccccc1NC(=O)C12CC3CC(C1)CC(n1cnc(Cl)n1)(C3)C2`, -38.5%; for `O=C(CNC(=O)c1ccc(OC(F)F)cc1)NCC1(N2CCOCC2)CCCCC1`, -68.5%.
For the compound `COc1ccc(C(=O)NCc2ccccc2OC)cc1`, the “hERG current change (%, negative = inhibition) at 10uM” value is reported as -10.3%.
For `COc1ccccc1CNC(=O)c1cc(-c2ccncc2)nc2c(Cl)cccc12` the value was 10.5%; for `O=C(NCCN1CCCCC1)Nc1ccc(Cl)cc1`, -33.7%; for `CC(=O)c1ccc(N2CCN(S(=O)(=O)c3ccc(-c4cc(C)no4)s3)CC2)cc1`, -1.08%.
For `COc1ccc(C)cc1NC(=O)C1CCCCC1C(=O)O` (stereo not drawn) the value was 14.7%; for `C/C=C(\C)CN1CCC(n2nccc2NC(=O)c2ccc(OC)cc2)CC1`, 2.92%; for `CN(Cc1nc(-c2ccncc2)no1)S(=O)(=O)c1ccc(Cl)cc1`, -55.5%.
For `CCN(CC)S(=O)(=O)c1cccc(NC(=O)CCNC(=O)c2ccc([N+](=O)[O-])cc2)c1` the value was -62.4%; for `COc1ccccc1NS(=O)(=O)c1ccc(Cl)cc1`, -19.5%.
Turning to `CC1CC(=O)Nc2ccc([N+](=O)[O-])cc2N1C` (stereo not drawn), the “hERG current change (%, negative = inhibition) at 10uM” value came to 7.59%.
As for `Cc1ccc(-c2csc(NC(=O)C3=NN(C4CCS(=O)(=O)C4)C(=O)CC3)n2)cc1` (stereo not drawn), the “hERG current change (%, negative = inhibition) at 10uM” value turned out to be -3.9%.
With `CC(C)n1cc(CN2CCCC(CO)(Cc3cccc(Cl)c3)C2)cn1` (stereo not drawn), the “hERG current change (%, negative = inhibition) at 10uM” value is given as -24%.
